This note sets out measurements from article PMC6212790, “How bacterial xenogeneic silencer rok distinguishes foreign from self DNA in its resident genome”.

In all, about 33,000 sequences were measured (“e-score”: median about -0.038, highest 2% from about 0.33 on). This excerpt belongs to a sample that is enriched for the highest values.

The assay has as its target T1, GST-Rok-C97-191 (Bacillus subtilis subsp. subtilis str. …, UniProt O34857 97-191).
T1 sequence: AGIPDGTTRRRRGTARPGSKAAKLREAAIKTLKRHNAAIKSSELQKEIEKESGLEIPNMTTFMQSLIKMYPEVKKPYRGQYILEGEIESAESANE
Nature of the assay: protein binding microarray; Rok is a gene silencer of Bacillus subtilis; high values mean tight binding. The conditions noted are these: protein: recombinant; tags: GST (pTH5325, pDEST15-Magic modified); dsDNA, one strand shown. In outline: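 Each has a 25-mer constant primer and a 35-mer variable part from a de Bruijn sequence of order 10, covering every non-palindromic 8-mer at least 32 times (palindromic 16). Preference for each 8-mer is given as a rank-based, unitless enrichment score (E-score). Its range runs from 0.5 (most favored) to −0.5 (most disfavored).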
In the case of GTATTGTA, the binding signal was 0.212 E-score.
As to CGGTAAGA, the binding signal amounted to -0.0738 E-score.
As for CTAAACTA, the figure is 0.386 E-score; as for AGCAGTCA, 0.0635 E-score; as for AACTAGCC, 0.107 E-score.
As to ATACTGCA, the binding signal was 0.287 E-score.
For GAAGGCTA, the binding signal worked out at -0.0559 E-score.
Turning to CTTTGCTC, the binding signal turned out to be -0.124 E-score.
As for CAGACGGA, the figure is -0.1 E-score; as for CATTCATA, 0.181 E-score.
As for GTTTTGCA, the figure is 0.0567 E-score.
The result for AGTGCACT reads 0.024 E-score; that for CCGTACTC, 0.0243 E-score.
For the sequence TACCCATA, the binding signal came to 0.234 E-score.
Take ATTACAGC: the binding signal came to 0.215 E-score.
As for ACGCGCTC, the figure is -0.0411 E-score; as for ATATACAT, 0.288 E-score; as for CTTTAACA, 0.072 E-score.
As for ACTGGGCT, the figure is -0.135 E-score; as for ATGAACTC, -0.191 E-score.
The result for ACTATACG reads 0.0223 E-score; that for ACTAGTAA, 0.423 E-score.
ACATTTGC: the binding signal was 0.205 E-score.
Regarding ACTCTACA, the binding signal came out at 0.108 E-score.
Turning to ACGTCCTG, the binding signal was determined as -0.0421 E-score.
Regarding CGAGTGTC, the binding signal was found to be -0.0337 E-score.
As for TATAGAAA, the figure is 0.397 E-score.
The result for CATGGTAG reads 0.188 E-score; that for ACATGCGG, 0.0405 E-score.
The result for AACTTATA reads 0.345 E-score; that for GTTATTAA, 0.22 E-score.
In the case of CCTAGCTA, the binding signal stood at 0.144 E-score.
Consider AGTCAGTA, for which the binding signal came out at 0.149 E-score.
The result for CTTAGCGC reads 0.0409 E-score; that for ATATAGTA, 0.438 E-score.
The result for GCTATCTA reads 0.333 E-score; that for CCGCAAGA, -0.109 E-score; that for TGAGGCAA, -0.148 E-score.
With ATGATAGC, the binding signal was 0.15 E-score.
The result for GCTCGACA reads -0.145 E-score.
As for CAATATTC, the figure is 0.186 E-score; as for GAAGATAA, 0.224 E-score.
Regarding ATTAGCAC, the binding signal turned out to be 0.0299 E-score.
On to AAAAATAG, for which the binding signal came to 0.2 E-score.
The result for ATGTACAT reads 0.377 E-score.
The result for AGACATTA reads 0.0762 E-score.
As for AGGTATTC, the binding signal is -0.0121 E-score.
As for AAAATATG, the figure is 0.271 E-score; as for ATGTAGTA, 0.407 E-score.
The result for ACCATAAC reads 0.0976 E-score; that for TGGTAAAA, 0.337 E-score.
As to AATTTGTA, the binding signal came to 0.346 E-score.
The result for AAACCTTC reads 0.0022 E-score; that for ATTTTCCA, 0.105 E-score; that for AGTACTTA, 0.355 E-score.
As for GAACTACA, the figure is 0.252 E-score.
As for GCCGGACA, the figure is 0.0879 E-score.
On to GCATATTA, for which the binding signal is 0.153 E-score.
As for CTAATTCC, the figure is 0.159 E-score; as for GAACTATA, 0.29 E-score; as for CAAGGTGA, -0.134 E-score.
GATAGAAA: the binding signal stood at 0.333 E-score.
The result for CTTGTGGC reads -0.167 E-score; that for CGTCCTTA, 0.175 E-score; that for GTATTAAA, 0.158 E-score.
As to AATCTAAG, the binding signal came to 0.234 E-score.
Take ACTAATAT: the binding signal stood at 0.342 E-score.
With ACGGGTAG, the binding signal was 0.0714 E-score.
The result for ATGCTGAC reads -0.0948 E-score.
The result for CTAAAGTC reads 0.0658 E-score; that for GAGATATC, 0.182 E-score.
For ATACTACC, the binding signal is 0.379 E-score.
For AGTATACA, the binding signal is 0.178 E-score.
ACTAGAAG: the binding signal was found to be 0.199 E-score.
Consider GTAAACAA, for which the binding signal is -0.0801 E-score.
On to TATTAATA, for which the binding signal came out at 0.352 E-score.
As for GACAGCGA, the figure is -0.193 E-score.
The result for ATGGTCAA reads 0.137 E-score; that for AAAGCGAG, -0.169 E-score; that for TACTAGAA, 0.348 E-score.
As to AAAACTGT, the binding signal is 0.0809 E-score.
The result for GGGTAGAC reads -0.0486 E-score; that for TATGGAGA, 0.0429 E-score.
The result for GAATAGCC reads -0.126 E-score; that for CAAATCTC, 0.0537 E-score.
As for CAGTAGAA, the figure is 0.426 E-score; as for CTATTTTA, 0.302 E-score.
Consider AATAGATG, for which the binding signal came to 0.267 E-score.
The result for ACGGACCA reads -0.109 E-score; that for TAGTCGCA, 0.00372 E-score.
The result for ATGACGGG reads -0.176 E-score; that for ATAAAGGC, 0.052 E-score.
The result for AATACTAA reads 0.287 E-score; that for CCAGAAAG, -0.066 E-score; that for ATATAGTC, 0.225 E-score.
On to CAACGGAC, for which the binding signal is -0.085 E-score.
As for ATAGTTTA, the binding signal was 0.354 E-score.
As to CTACCATA, the binding signal was found to be 0.324 E-score.
Turning to AAGATAAC, the binding signal came to 0.131 E-score.
As for ATATAGAT, the figure is 0.399 E-score.
As to GAGATAGA, the binding signal was determined as 0.15 E-score.
The result for GATTGCTA reads 0.18 E-score.
TGCCGAAA: the binding signal amounted to -0.0675 E-score.
The result for ACACAACT reads 0.0324 E-score.
For CATATAAA, the binding signal came to 0.138 E-score.
As for AATATTGG, the figure is -0.0277 E-score.
The result for CAAACTTA reads 0.101 E-score.
The result for ATAAACTA reads 0.359 E-score; that for CGACCAAC, -0.152 E-score.
Take ACAGCCGA: the binding signal is -0.00523 E-score.
Consider AGTCCAAT, for which the binding signal came to -0.0629 E-score.
For the sequence AAGCTTGC, the binding signal was -0.0667 E-score.
Turning to AAGAAATA, the binding signal is 0.145 E-score.
In the case of GCTACATA, the binding signal amounted to 0.315 E-score.
As to TAAAGATA, the binding signal was 0.27 E-score.
As for CCGATATC, the figure is 0.0718 E-score; as for AGTCTGGG, -7.1e-05 E-score; as for CGTCGAAA, 0.106 E-score.
In the case of AAAGTTAG, the binding signal is 0.156 E-score.
On to CGGAGTCC, for which the binding signal was -0.199 E-score.
On to ATAACTAT, for which the binding signal is 0.383 E-score.
As for TAGAAATA, the figure is 0.416 E-score; as for ATGTACAA, 0.317 E-score.
For the sequence ACTACTCT, the binding signal came to 0.19 E-score.
As for CTAATTTC, the figure is 0.272 E-score; as for AACCAGTA, 0.278 E-score.
The result for CGTTTCGA reads -0.111 E-score.
CTGTCTCA: the binding signal came to -0.118 E-score.
As for AGTTTCCG, the figure is 0.112 E-score; as for GATAAAAA, 0.234 E-score; as for GGCGACAC, -0.0519 E-score.
As for AATATTTA, the figure is 0.311 E-score; as for AAGAAAGA, 0.0949 E-score; as for AAGTAAAG, 0.104 E-score.
As for CGATAGTA, the figure is 0.382 E-score; as for CTACTATC, 0.344 E-score; as for ATAGTTTG, 0.366 E-score.
For ATCTAAAC, the binding signal turned out to be 0.0603 E-score.
The result for CCTCTTCA reads -0.193 E-score.
The result for GTTTTCTA reads 0.256 E-score.
Regarding ACGACCGT, the binding signal is 0.00992 E-score.
On to AAACTATT, for which the binding signal amounted to 0.448 E-score.
As for AGATTGTG, the figure is 0.09 E-score; as for GGTATAAA, 0.352 E-score; as for CTATTACA, 0.35 E-score.
As to ACAACTAT, the binding signal was found to be 0.321 E-score.
As for GTATTTAA, the figure is 0.273 E-score; as for CTCTATGC, -0.0298 E-score.
As for AAGATAAT, the figure is 0.339 E-score; as for ATATATAT, 0.443 E-score.
The result for CTAATCTA reads 0.348 E-score.
Take AAGTAAAT: the binding signal is 0.359 E-score.
The result for TACATATA reads 0.349 E-score.
The result for GAAAGAAC reads 0.0785 E-score; that for GTAATTAC, 0.43 E-score; that for CGAATCTA, 0.256 E-score.
In the case of CACTACAA, the binding signal was determined as 0.173 E-score.
As for AGTACAAA, the figure is 0.342 E-score; as for AAATTATT, 0.296 E-score.
Turning to ATGAAAGC, the binding signal is -0.0998 E-score.
The result for AAGATATC reads 0.2 E-score.
The result for ACGTTTCC reads -0.131 E-score.
As for CGTACAAA, the figure is 0.236 E-score.
With CATATTAA, the binding signal was 0.194 E-score.
As for GGAACTAC, the binding signal came to 0.254 E-score.
On to CATGTCAA, for which the binding signal turned out to be -0.0291 E-score.
Take AACCGGTT: the binding signal came to 0.0733 E-score.
As for GGTAGACC, the figure is -0.0686 E-score; as for AAACTATA, 0.398 E-score.
The result for AGTAGTGC reads 0.12 E-score; that for CGTAGTAC, 0.186 E-score.
ATATAATC: the binding signal was determined as 0.201 E-score.
